We go through 15 compounds from PubChem BioAssay (NCATS).

Records with an inconclusive call do not appear. Values without a mark were called inactive. The source made the active and inactive calls. Calls come from the whole dose curve; as a rule, active = well fitted inhibition curve with a large enough effect; inconclusive = small, poorly fitted or top-dose-only effect; inactive = flat fitted curve, though single readings scatter. Where a SMILES comes first, the peptide text is derived from it. The star is where a group is joined. Cbz = O=C(OCc1ccccc1)*; CH2F = FC*

The subject of one assay is CRL-7250. Kind of assay: Cytotoxic Profiling of Annotated Libraries Using Quantitative High-Throughput Screening (AID 1296008). For max response: % is set by controls: 0 for no effect and ±100 for the full control effect. Note: potency is the fitted concentration of half-maximal effect. The following applies: Five cell lines viability, CellTiter-Glo ATP luminescence, 48-72 h; max response: active compounds read low. The gist of the method: (§1)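 Cytotoxicity was measured as CellTiter-Glo ATP luminescence, read after 10 min at room temperature. Compound treatment of the cells lasted 48 or 72 hr at 37 degrees Celsius in a qHTS format.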
For orientation: Cellular ATP, detected with luciferase, serves as a proxy for viable cell number.

The test system of another assay is HEK293. Described as above. The following applies: Five cell lines viability, CellTiter-Glo ATP luminescence, 48-72 h; max response: active compounds read low. The gist of the method:
as §1

In assay [1] the test system is HaCat. The assay is described as above. The following applies: Five cell lines viability, CellTiter-Glo ATP luminescence, 48-72 h; max response: active compounds read low. The gist of the method:
as §1

The test system of the next assay is KB-3-1. The assay is described as above. The following applies: Five cell lines viability, CellTiter-Glo ATP luminescence, 48-72 h; max response: active compounds read low. The gist of the method: as §1
Assay [2] concerns NIH3T3. The description is as above. The following applies: Five cell lines viability, CellTiter-Glo ATP luminescence, 48-72 h; max response: active compounds read low. Put shortly:
as §1

Assay [3] has as its system HACAT. The experiment in a line: qHTS assay to identify novel small-molecules to repurpose for Merkel cell carcinoma treatment (AID 1296009). The following applies: MCC and control cell lines, CellTiter-Glo viability, 72 h; at 44.8 µM (top of the series) unless noted. Put shortly: (§2)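 Cell viability measured by CellTiter-Glo following 72 hr compound treatment at 37 degree celsius, with NPC and MIPE libraries tested in 8- and 11-point concentration series.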
For orientation: Quantitative high-throughput screening tests each substance at several concentrations.

In assay [4] the test system is NIH3T3. The assay is described as above. The following applies: MCC and control cell lines, CellTiter-Glo viability, 72 h; at 44.8 µM (top of the series) unless noted. The gist of the method:
as §2
Note: nearly all actives have a fitted effect of over 60% in size.

For `C/C(=C\CCC1(C)C2CC3C(C2)C31C)C(=O)O` (stereo not given), the compound was called inactive in the assay with CRL-7250, in the assay with HaCat [1], with KB-3-1, with NIH3T3 [2], with HACAT [3] and in the assay on NIH3T3 [4]. The max response in the assay on HEK293 was -2.35%.
As for `CC1(C)CC[C@]2(C(=O)O[C@@H]3O[C@H](CO)[C@@H](O)[C@H](O)[C@H]3O)CC[C@]3(C)C(=CCC4[C@@]5(C)CC[C@H](O[C@@H]6O[C@H](C(=O)O)[C@@H](O[C@@H]7O[C@H](CO)[C@@H](O)[C@H](O)[C@H]7O)[C@H](O)[C@H]6O[C@@H]6O[C@H](CO)[C@@H](O)[C@H](O)[C@H]6O)C(C)(C)C5CC[C@]43C)C2C1` (stereo not given in full), the max response was -7.32% in the assay with CRL-7250, -5.89% in the assay on HEK293 and 9.55% in the assay with KB-3-1. Besides, the compound was classed as inactive in the assay with HaCat [1] and with NIH3T3 [2]. Further, the outcome with HACAT [3] and in the assay with NIH3T3 [4] was “inactive [at 9.27 µM]” in each case.
For the compound `COc1cc2c(c(OC)c1O)C(c1ccc(O)cc1)C1C(=O)OC3C(COC(=O)C1=C2)OC(CO)(OC1OC(COC(=O)/C=C/c2ccc(OC4OC(C)C(O)C(O)C4O)cc2)C(O)C(O)C1O)C3O` (stereo not given), the results for the max response in the assay with CRL-7250, with HEK293 and with KB-3-1 were 2.78%, -18.4% and -2.91%, respectively. Further, the call in the assay on HaCat [1] and in the assay with NIH3T3 [2] was inactive. In addition, the outcome in the assay with HACAT [3] and in the assay with NIH3T3 [4] was “inactive [at 9.27 µM]” in each case.
For the compound `CC(C)=CCC[C@@](C)(O)[C@H]1CC[C@]2(C)[C@@H]1[C@H](O)CC1[C@@]3(C)CC[C@H](O[C@@H]4O[C@H](CO)[C@@H](O)[C@H](O)[C@H]4O[C@@H]4O[C@H](CO)[C@@H](O)[C@H](O)[C@H]4O)C(C)(C)[C@@H]3CC[C@]12C` (stereo not given in full), the figures for the max response in the assay with CRL-7250 and with HEK293 were 4.67% and 1.62%, respectively. The call with HaCat [1], in the assay with KB-3-1 and in the assay with NIH3T3 [2] was inactive. Moreover, the outcome in the assay with HACAT [3] and with NIH3T3 [4] was “inactive [at 17.4 µM]” in each case.
For `COc1cccc(C)c1C(=O)O[C@@H]1C[C@H](O[C@H]2[C@H](O)C[C@H](O[C@@H]3CCC[C@H]4[C@H]3C=C[C@@H]3CCCC/C=C/[C@H]5C=C(C(=O)O)[C@@H](C)C[C@@]56OC(=O)C(=C6O)OC(=O)[C@@]34C)O[C@@H]2C)O[C@H](C)[C@H]1O`, the max response is -2.06% in the assay on CRL-7250, -11.9% in the assay on HEK293 and 6.21% in the assay on KB-3-1. Moreover, the compound was called inactive in the assay on HaCat [1] and in the assay with NIH3T3 [2]. Further, the outcome in the assay on HACAT [3] and in the assay with NIH3T3 [4] was “inactive [at 9.27 µM]” in each case.
Consider `Cc1ccc([C@@H]2CC=C(C(=O)O)[C@H](c3ccc(C(C)(C)C)cc3)N2S(=O)(=O)c2ccc(C)cc2)cc1`, for which the call in the assay with CRL-7250, in the assay on HaCat [1], with NIH3T3 [2], in the assay on HACAT [3] and in the assay with NIH3T3 [4] was inactive. Moreover, the max response was -30.1% in the assay on HEK293 and 3.45% in the assay with KB-3-1.
Regarding `CCCc1[nH]nc2c1C(c1cc(Cl)cc(Cl)c1O)C(C#N)=C(N)O2` (stereo not given), the values for the max response with CRL-7250 and in the assay on HEK293 were -0.63% and -17.1%, respectively. Moreover, the call in the assay on HaCat [1], in the assay on KB-3-1, in the assay with NIH3T3 [2], with HACAT [3] and in the assay with NIH3T3 [4] was inactive.
As for `CCC(C)C1NC(=O)C2C(C)CCN2C(=O)C(CC(O)CO)OC(=O)CCNC(=O)C(C)N(C)C(=O)C(C(C)C)N(C)C1=O` (stereo not given), the max response was -3.99% with CRL-7250, -0.256% in the assay on HEK293 and 0.529% in the assay with KB-3-1. Besides, the compound was called inactive in the assay with HaCat [1] and with NIH3T3 [2]. The outcome in the assay with HACAT [3] and in the assay with NIH3T3 [4] was “inactive [at 17.4 µM]” throughout.
Take `COC(=O)CC[C@H](NC(=O)[C@H](CC(C)C)NC(=O)OCc1ccccc1)C(=O)N[C@@H](Cc1cnc[nH]1)C(=O)N[C@@H](CC(=O)OC)C(=O)CF` (Cbz-LE(OMe)HD(OMe)-CH2F): the compound was classed as inactive in the assay with CRL-7250, in the assay with HaCat [1], with KB-3-1 and in the assay with NIH3T3 [2]. Besides, the max response with HEK293 is 2.63%. In addition, the outcome in the assay with HACAT [3] and in the assay on NIH3T3 [4] was “inactive [at 9.27 µM]” in each case.
As to `COc1ccc(C2(O)c3ccccc3NC(=O)C2OC)cc1` (stereo not given), the max response in the assay on CRL-7250 was -6.47%; in the assay on HEK293, 1.57%; in the assay on KB-3-1, 5.23%. In addition, the compound was called inactive with HaCat [1], with NIH3T3 [2], with HACAT [3] and in the assay with NIH3T3 [4].
As to `COc1cc(C(CO)C(OC2OC(CO)C(O)C(O)C2O)c2ccc(O)c(OC)c2)ccc1O` (stereo not given), the result in the assay on CRL-7250, in the assay with HaCat [1] and in the assay on NIH3T3 [2] was inactive. Further, the max response was -2.64% in the assay on HEK293 and 3.11% in the assay with KB-3-1. The outcome with HACAT [3] and with NIH3T3 [4] was “inactive [at 17.4 µM]” in each case.
`OC[C@@]1(O)CO[C@@H](OC[C@H]2O[C@@H](OCc3ccccc3)[C@H](O)[C@@H](O)[C@@H]2O)[C@@H]1O`: the results for the max response in the assay with CRL-7250 and in the assay on HEK293 were 1.98% and 2.46%, respectively. The result in the assay on HaCat [1], in the assay with KB-3-1 and with NIH3T3 [2] was inactive. The outcome in the assay on HACAT [3] and in the assay on NIH3T3 [4] was “inactive [at 17.4 µM]” throughout.
`C=C1CC2C3(C)C=CC(=O)OC(C)(C)C3CC(OC(C)=O)C2(C)C2C(=O)OC(C)C(=O)C12C` (stereo not given): the max response was -1.41% in the assay with CRL-7250, -7.78% with HEK293 and 1.96% in the assay on KB-3-1. The compound was classed as inactive with HaCat [1] and in the assay on NIH3T3 [2]. Further, the outcome in the assay on HACAT [3] and with NIH3T3 [4] was “inactive [at 17.4 µM]” in each case.
`O=C1C(Cl)=C(N2CCOCC2)C(=O)N1c1ccc(Cl)c(Cl)c1`: the call in the assay on CRL-7250, in the assay with HaCat [1], in the assay with KB-3-1 and in the assay on NIH3T3 [2] was inactive. For the same compound, the max response in the assay on HEK293 was -3.24%. The outcome in the assay on HACAT [3] and in the assay on NIH3T3 [4] was “inactive [at 17.4 µM]” in each case.
Turning to `C[C@H]1[C@H](C)C[C@@H](C(=O)O)C2CC[C@]3(C)C(=CC[C@@H]4[C@@]5(C)CC[C@H](O)C(C)(C)[C@@H]5CC[C@]43C)[C@@H]21` (stereo not given in full), the max response in the assay with CRL-7250 is -4.25%; in the assay with KB-3-1, 8.63%. For the same compound, the Potency with HEK293 is 25.9 µM (active). The compound was classed as inactive in the assay with HaCat [1], in the assay on NIH3T3 [2], in the assay with HACAT [3] and in the assay with NIH3T3 [4].
